Source: PubChem BioAssay
Unmarked numbers belong to inactive results. Active and inactive are the calls of the source.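 Rule for the calls, unless noted: active = inhibition at or above 50% at 10 µM; inactive = inhibition below 50%.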

Test: blockers of RIG-like receptor reporter activation – cell-based, Sendai virus stimulus, luciferase, 10K MLSCN set, TLR/RLR signaling modifier project, primary screen (AID 602276);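 note: firefly luciferase from ISG56 promoter only with Renilla not read in this screen; 0% = Sendai virus plus DMSO and 100% = medium plus DMSO without virus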
Details: HEK293 RL24 IRF3 luciferase reporter, at 10 µM, active compounds read high

Row | Structure (SMILES) | inhibition [%]
1 | O=C(NC1=NCCS1)c1nc(-c2ccccc2)n(-c2ccccc2)n1 | 8.38
2 | CN(C)/C=N/c1ncnc2c1cnn2-c1ccc(C(F)(F)F)cn1 | -45.2
3 | Cc1cc(=O)n(CCO)c(O)c1C#N | 18.6
4 | CC(=O)c1ccc(OCC(O)CN2CCN(CCO)CC2)cc1 (stereo not drawn) | 13.3
5 | C=CCNC(=O)CSc1nc2sc(C)c(C)c2c(=O)[nH]1 | 9.71
6 | O=S(=O)(NCc1cn2ccsc2n1)c1ccc2c(c1)OCCO2 | 5.63
7 | CC(=O)C(Sc1ncnc2c1nnn2-c1ccc(F)cc1)C(=O)N(C)C (stereo not drawn) | -3.3
8 | CCOCCc1nnc(NC(=O)c2ccc(OC)c(OC)c2)s1 | 14.1
9 | CCCCNC(=O)CSc1nc2ccc(N3CCOCC3)cc2c(=O)n1CCc1ccccc1 | 2.7
10 | CC(=O)c1ccc(OC(=O)c2cccs2)cc1 | -3.03
11 | Cn1nnnc1SCC(=O)N1CCN(c2cccc(Cl)c2)CC1 | 7.81
12 | COc1cc(C(c2sc3nc(C)nn3c2O)N2CC(C)CC(C)C2)cc(OC)c1OC (stereo not drawn) | 9.58
13 | O=C1C2C3C=CC(C3)C2C(=O)N1c1cccc(N2C(=O)C3C4C=CC(C4)C3C2=O)n1 (stereo not drawn) | 3.37
14 | O=C(Nc1ccc(Cl)cc1C(=O)O)c1ccc2c(c1)C(=O)N(Cc1ccco1)C2=O | 23.5
15 | COc1cccc(Oc2cnc(N)nc2-c2ccc(OC)cc2O)c1 | 23.8
16 | CCCC1(C(=O)OC)NC(c2cc(OC)c(OC)c(OC)c2)C2C(=O)N(CC)C(=O)C21 (stereo not drawn) | -10.2
17 | CCN(Cc1cc2ccccc2[nH]c1=O)S(=O)(=O)c1ccccc1 | 12.2
18 | CCOC(=O)c1sc2nc(SCC(=O)NCc3ccco3)n(Cc3ccccc3)c(=O)c2c1C | 5.1
19 | O=C(c1cc2cc(Cl)cc(Cl)c2oc1=O)N1CCOCC1 | 26.9
20 | Cc1ccc2nc(NCCCN3CCOCC3)c(C=NCCCN3CCOCC3)c(=O)n2c1 | 14.7

Row | Structure (SMILES) | inhibition [%]
21 | O=C(NCN1CCCCC1)c1cnccn1 | 13.6
22 | Cc1ccc(N=Cc2ccc(O)cc2O)cc1F | 13
23 | Cn1c2ccc(F)cc2c2ncn(CCN3CCOCC3)c(=O)c21 | -47.2
24 | CCOC(=O)c1ccc(NC(=O)CSC2=NC(=O)C(CC)C(=O)N2)cc1 (stereo not drawn) | -3.93
25 | N#CCCn1ccc(NC(=O)c2ccc(Cl)cc2)n1 | -18.1
26 | CCN(CC)Cc1c(C(=O)OC)nnn1-c1nonc1N | 4.14
27 | CCN1CCN(Cc2nc3c(c(=O)n(C)c(=O)n3C)n2CC(=O)c2ccccc2)CC1 | 6.82
28 | CC(=O)N(C)C1(c2nnnn2CCOC(=O)Nc2ccc(Cl)cc2)CCCCC1 | 1.79
29 | COCCn1nnnc1CN(Cc1cccnc1)Cc1cc2cc(OC)ccc2[nH]c1=O | 14.3
30 | CCOc1cccc(-n2nnnc2-c2ccc(OC)cc2)c1 | 43
31 | COc1ccc(N2CCN(C(c3cccs3)c3nnnn3C3CCCC3)CC2)cc1 (stereo not drawn) | 1.77
32 | CCS(=O)(=O)N1CCCC(C(=O)NCCc2ccc(OC)c(OC)c2)C1 (stereo not drawn) | -5.06
33 | CC(=O)Nc1ccc(S(=O)(=O)NCC(C)NS(=O)(=O)c2ccc(NC(C)=O)cc2)cc1 (stereo not drawn) | -11.9
34 | Cc1nc2ncnn2c(N2CCC(C(=O)NC3CCCC3)CC2)c1Cc1ccccc1 | 5.2
35 | c1ccc(-n2cnc3cc(NCc4ccccn4)ccc32)cc1 | 20.8
36 | Cc1nn(-c2ccc(F)cc2)c2sc(C(=O)N3CCCCCC3)cc12 | -4.92
37 | O=C(Nc1ccccc1-c1ccccc1)NC1CCN(CC(=O)N2CCOCC2)CC1 | 9.32
38 | Cc1ccccc1-c1nc(CN2CCC(C(=O)NC3CCN(Cc4ccccc4)CC3)CC2)c(C)o1 | -19.2
39 | Cc1[nH]c(C(=O)N2CCCCC2)c(C)c1C(=O)NC1CCCCC1 | 5.02

Test: TLR3 IRF3 reporter activation blockers – cell-based, poly I:C stimulus, luciferase, 10K MLSCN set, primary screen (AID 602277;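 active = inhibition of the reporter signal at or above 50%; inactive = inhibition below 50%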)
Details: HEK293-TLR3 RL24 IRF3 luciferase reporter, at 10 µM, active compounds read high

Row | Structure (SMILES) | inhibition
40 | O=C(NC1=NCCS1)c1nc(-c2ccccc2)n(-c2ccccc2)n1 | 11.1%
41 | CN(C)/C=N/c1ncnc2c1cnn2-c1ccc(C(F)(F)F)cn1 | -118%
42 | Cc1cc(=O)n(CCO)c(O)c1C#N | 15%
43 | CC(=O)c1ccc(OCC(O)CN2CCN(CCO)CC2)cc1 (stereo not drawn) | 40.3%
44 | C=CCNC(=O)CSc1nc2sc(C)c(C)c2c(=O)[nH]1 | 21.7%
45 | O=S(=O)(NCc1cn2ccsc2n1)c1ccc2c(c1)OCCO2 | 11.2%
46 | CC(=O)C(Sc1ncnc2c1nnn2-c1ccc(F)cc1)C(=O)N(C)C (stereo not drawn) | -23.2%
47 | CCOCCc1nnc(NC(=O)c2ccc(OC)c(OC)c2)s1 | 20%
48 | CCCCNC(=O)CSc1nc2ccc(N3CCOCC3)cc2c(=O)n1CCc1ccccc1 | 10.3%
49 | CC(=O)c1ccc(OC(=O)c2cccs2)cc1 | 22.4%
50 | Cn1nnnc1SCC(=O)N1CCN(c2cccc(Cl)c2)CC1 | 11.3%
51 | COc1cc(C(c2sc3nc(C)nn3c2O)N2CC(C)CC(C)C2)cc(OC)c1OC (stereo not drawn) | 18.7%
52 | O=C1C2C3C=CC(C3)C2C(=O)N1c1cccc(N2C(=O)C3C4C=CC(C4)C3C2=O)n1 (stereo not drawn) | 21.6%
53 | O=C(Nc1ccc(Cl)cc1C(=O)O)c1ccc2c(c1)C(=O)N(Cc1ccco1)C2=O | 28.2%
54 | COc1cccc(Oc2cnc(N)nc2-c2ccc(OC)cc2O)c1 | 38%
55 | CCCC1(C(=O)OC)NC(c2cc(OC)c(OC)c(OC)c2)C2C(=O)N(CC)C(=O)C21 (stereo not drawn) | 2.76%
56 | CCN(Cc1cc2ccccc2[nH]c1=O)S(=O)(=O)c1ccccc1 | 5.79%
57 | CCOC(=O)c1sc2nc(SCC(=O)NCc3ccco3)n(Cc3ccccc3)c(=O)c2c1C | 21.4%
58 | O=C(c1cc2cc(Cl)cc(Cl)c2oc1=O)N1CCOCC1 | 30.3%
59 | Cc1ccc2nc(NCCCN3CCOCC3)c(C=NCCCN3CCOCC3)c(=O)n2c1 | 33.3%

Row | Structure (SMILES) | inhibition
60 | O=C(NCN1CCCCC1)c1cnccn1 | 29%
61 | Cc1ccc(N=Cc2ccc(O)cc2O)cc1F | 23.4%
62 | Cn1c2ccc(F)cc2c2ncn(CCN3CCOCC3)c(=O)c21 | 99.1% (active)
63 | CCOC(=O)c1ccc(NC(=O)CSC2=NC(=O)C(CC)C(=O)N2)cc1 (stereo not drawn) | -17%
64 | N#CCCn1ccc(NC(=O)c2ccc(Cl)cc2)n1 | -11.6%
65 | CCN(CC)Cc1c(C(=O)OC)nnn1-c1nonc1N | 14.8%
66 | CCN1CCN(Cc2nc3c(c(=O)n(C)c(=O)n3C)n2CC(=O)c2ccccc2)CC1 | 38.5%
67 | CC(=O)N(C)C1(c2nnnn2CCOC(=O)Nc2ccc(Cl)cc2)CCCCC1 | 20.6%
68 | COCCn1nnnc1CN(Cc1cccnc1)Cc1cc2cc(OC)ccc2[nH]c1=O | 25.2%
69 | CCOc1cccc(-n2nnnc2-c2ccc(OC)cc2)c1 | 61.2% (active)
70 | COc1ccc(N2CCN(C(c3cccs3)c3nnnn3C3CCCC3)CC2)cc1 (stereo not drawn) | 11.1%
71 | CCS(=O)(=O)N1CCCC(C(=O)NCCc2ccc(OC)c(OC)c2)C1 (stereo not drawn) | -6.59%
72 | CC(=O)Nc1ccc(S(=O)(=O)NCC(C)NS(=O)(=O)c2ccc(NC(C)=O)cc2)cc1 (stereo not drawn) | -13.4%
73 | Cc1nc2ncnn2c(N2CCC(C(=O)NC3CCCC3)CC2)c1Cc1ccccc1 | 25.7%
74 | c1ccc(-n2cnc3cc(NCc4ccccn4)ccc32)cc1 | -8.3%
75 | Cc1nn(-c2ccc(F)cc2)c2sc(C(=O)N3CCCCCC3)cc12 | -14.2%
76 | O=C(Nc1ccccc1-c1ccccc1)NC1CCN(CC(=O)N2CCOCC2)CC1 | 27.5%
77 | Cc1ccccc1-c1nc(CN2CCC(C(=O)NC3CCN(Cc4ccccc4)CC3)CC2)c(C)o1 | 78% (active)
78 | Cc1[nH]c(C(=O)N2CCCCC2)c(C)c1C(=O)NC1CCCCC1 | 4.54%
